Measurements as given in the supplement of paper PMC7156485.

tested on: TDF; assay: cell number relative to DMSO (% of DMSO); higher = more cells (less growth inhibition / toxicity); conditions: concentration: 10 µM; 24 h
Procedure, shortened: (§1)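 After 24 h at 37 °C with compounds at 10 µM, in triplicate, HCC1569 and TDF cells were fixed with 3.7% formaldehyde. Immunostaining used a rabbit anti-H1.0 antibody and an AlexaFluor 647 secondary, with DAPI, and six fields per well were imaged at ×10. H1.0 nuclear intensity or cell number is presented as percent of the plate control, from the median of replicates, with HCC1569 values smoothed for positional effects.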
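Wherever H1.0 immunofluorescence intensity relative to DMSO is given: TDF is a line of transformed human dermal fibroblasts of mesenchymal origin.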
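Wherever cell number relative to DMSO is given: TDF denotes transformed human dermal fibroblasts of mesenchymal origin.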

Compound | cell number
O=C1NC(=O)C(=Cc2ccc3c(c2)OC(F)(F)O3)S1 [PI 3-KbInhibitor II] | 96.8
CCCCN1CCCC[C@H]1C(=O)Nc1c(C)cccc1C.Cl | 107
Cc1c(C)c2c(c(C)c1O)CCC(C)(C(=O)O)O2 (centres undefined) [Trolox] | 101
COc1ccccc1OCC(O)CO (centres undefined) [Guaifenesin] | 102
Cn1c(=O)c(-c2c(Cl)cccc2Cl)cc2cnc(Nc3ccc(N4CCOCC4)cc3)nc21 | 21.9
CC(F)(F)CN1CCOc2c(nn(-c3ccccc3Cl)c2-c2ccc(Cl)cc2)C1=O | 101

tested on: TDF; assay: H1.0 immunofluorescence intensity relative to DMSO (% of DMSO); higher = stronger H1.0 induction, active = 120 or more; conditions: concentration: 10 µM; 24 h
Procedure, shortened: as §1

Compound | H1.0 immunofluorescence intensity
O=C(/C=C/c1cccnc1)NCCCCC1CCN(C(=O)c2ccccc2)CC1 | 98.9 (inactive)
CCC12CCCN3CCc4c(n(c5ccccc45)C(O)(C(=O)OC)C1)C32 (centres undefined) [Vincamine] | 102 (inactive)
CC(C)NCC(O)COc1cccc2ccccc12 (stereo not drawn) [Propranolol S(-)] | 102 (inactive)
CCCCCCCCCCCCCCCC(O)C(CO)NC(C)=O (centres undefined) [C2 Dihydroceramide] | 99.1 (inactive)
CCOC(=O)Oc1c(OC)cc(C(=O)OC2CC3CN4CCc5c([nH]c6cc(OC)ccc56)C4CC3C(C(=O)OC)C2OC)cc1OC (centres undefined) [Syrosingopine] | 96.8 (inactive)
COc1ccc(CC[C@H]2CCC[C@@H](CCc3ccc(OC)cc3)N2C[C@@H](O)CO)cc1.Cl | 93.3 (inactive)
CCCn1cnc2c1c(=O)n(CCCCC(C)=O)c(=O)n2C [Propentofylline] | 90.3 (inactive)
Cl.Cl.N=C(N)c1ccc(N)cc1 [4-Aminobenzamidine dihydrochloride] | 92.2 (inactive)
